Results: PubChem BioAssay (NCI)
Where “and” joins values, the source holds several entries; their conditions need not be identical. Equal entries are not always repeated. About 83,000 compounds went through this panel and 20% of them were active in at least one assay; those are over-represented in the sample as a whole.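 Note: values are percent growth. 100 is the growth of untreated cells, values between 100 and 0 indicate rising inhibition; between -100 and 0 indicates cell death.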 A number with no mark means an inactive call. Calls of active or inactive are those of the source. How the source made its calls: active means growth percent below 10; inactive means the rest.

Tested on: MDA-MB-468 breast
Assay: NCI-60 one-dose screen, 48 h (100 = growth as untreated, 0 = no growth, -100 = all killed)
Conditions: 10 µM unless noted

| Compound | growth |
| --- | --- |
| CN1C(=O)N(C)C2Nn3c(s/c(=C\c4ccccn4)c3=O)=NC21 (stereo unspecified) | 95.6% |
| O=c1[nH]cc(/C=N\Nc2ccccc2)c(=O)[nH]1 | 90.7% |
| Cn1cc(-c2nn3cc(-c4ccccc4)nc3s2)c2ccccc21 | 71.5% |
| C/C(=N/NC(N)=S)c1sc(Nc2cccc(Cl)c2)nc1C | 47.3% |
| Cc1nonc1-c1ccc2c(c1)OCO2 | 111% and 93.8% |
| Cc1nc2cccc(NCCCCC(=O)NO)c2c(=O)n1-c1ccccc1 | 54.6% |
| COc1ccc2c(c1)OC1=C(C(=O)OC1)C2c1cc(OC)c2c(c1)OCO2 (stereo unspecified) | -7.16% (active) |
| CC[C@@](C)(NC(=O)C(C)(C)NC(=O)[C@@H](NC(=O)[C@@H]1CCCN1C(=O)C(C)(C)NC(=O)[C@H](CC(C)C)NC(=O)CNC(=O)C(C)(C)NC(=O)[C@@H](NC(=O)C(C)(C)NC(=O)[C@H](CCC(N)=O)NC(=O)[C@H](C)NC(=O)C(C)(C)NC(=O)[C@H](C)NC(=O)C(C)(C)NC(=O)[C@H](C)NC(=O)C(C)(C)NC(C)=O)C(C)C)C(C)C)C(=O)N[C@@H](CCC(N)=O)C(=O)N[C@@H](CCC(N)=O)C(=O)N[C@H](CO)CC1CCCCC1 | -10.9% [5 µM] (active) |
| CC(C)n1nc(C#Cc2cccc(O)c2)c2c(N)ncnc21 | -44.2% (active) |
| COc1ncc(-c2ccc3ncnc(Nc4cccc(Cl)c4)c3c2)cc1N(S(C)(=O)=O)S(C)(=O)=O | -3.15% (active) |
| CC(=O)n1c(/C(C#N)=C/c2ccc(N(C)C)cc2)cc2ccccc21 | 14.2% |
| Cc1ccccc1-c1cc(Cc2ccccc2O)c(=O)[nH]n1 | 170% |
| N#Cc1nn(-c2cc(=O)[nH]c3ccc(Cl)cc23)c(N)c1C#N | 110% |
| N=C(N)c1ccc(-c2ccc(-c3ccc(-c4cccs4)s3)s2)cc1 | 96.5% |
| COc1ccc(-c2cc3c(nn2)-c2ccccc2C3=O)cc1 | -4.8% (active) |
| CCc1ccc(-c2ccc(=O)n(-c3ccc(S(N)(=O)=O)cc3)n2)cc1 | 7.89% (active) |
| COC(=O)C1(C)Cc2cc(OC(C)=O)c(OC(C)=O)cc2N1 (stereo unspecified) | -3.93% (active) |
| ON=C1CCCCCCCC1 | 102% and 107% |
| CN(C)c1ccc(C(=O)OCCCCCCl)cc1 | 95.3% |
| CCN1CCN(c2nc(NCCNc3ccnc4cc(Cl)ccc34)c3ccccc3n2)CC1 | -28.8% (active) |
| CCCCn1c(C)nc2ccc(Nc3nc(Cl)nc4nc[nH]c34)cc21 | 34.6% |
| Cn1cc(-c2csc(-c3cn(C)c4ncccc34)n2)c2ccccc21 | 18% |
| CCOC(=O)C1CCN(c2ccc(N3C[C@@H](CNCc4ccc(C(=N)N)cc4)OC3=O)cc2)CC1 | 100% |

| Compound | growth |
| --- | --- |
| CCCCN(C(=O)CC)c1ccccc1 | 106% |
| Cn1nnnc1-c1ccc(N)cc1 | 117% |
| CCOCCNC1=C(Cl)C(=O)c2ccccc2C1=O | 94.7% |
| CCCCCc1c(C)[nH]c(/C=C2\N=C(c3ccc[nH]3)C=C2CC)c1C | -92.1% (active) |
| COC(=O)Nc1nc2ccc(C(=O)c3ccc(F)cc3)cc2[nH]1 | 25.9% |
| CCCCN1C(=O)/C(=c2\sc3n(c2=O)NC2C(N=3)N(CC)C(=O)N2CC)c2ccccc21 (stereo unspecified) | 14.3% |
| CC(C)(C)NC(C1=CC(C)(C)c2ccccc2C1=O)c1ccccc1 (stereo unspecified) | -100% (active) |
| COc1ccc(Cl)cc1NC(=O)c1cc2c(n1C)-c1nc(NC(=O)C(C)(C)C)sc1CC2 | 96.7% |
| Cn1c2ccccc2c2nnc(NCCCCO)nc21 | 95.8% |
| COc1cc(Cl)cc(-c2nn(-c3cccc(NC(=O)c4cc(C(F)(F)F)cc(C(F)(F)F)c4)c3)cc2-c2ccncc2)c1 | 46.5% |
| CC(=O)NC(C)(C)C(=O)N1CCC[C@H]1C(=O)NC(C)(C)C(=O)N[C@@H](C)C(=O)NC(C)(C)C(=O)NC(C)(C)C(=O)N[C@@H](CCC(N)=O)C(=O)NC(C)(C)C(=O)N[C@H](C(=O)NC(C)(C)C(=O)NCC(=O)N[C@@H](CC(C)C)C(=O)NC(C)(C)C(=O)N1CCC[C@H]1C(=O)N[C@H](C(=O)NC(C)(C)C(=O)NC(C)(C)C(=O)N[C@@H](CCC(N)=O)C(=O)N[C@@H](CCC(N)=O)C(=O)N[C@H](CO)Cc1ccccc1)C(C)C)C(C)C | -1.54% [4.25 µM] (active) |
| CCc1ccccc1NC(=O)c1sc2nc3c(cc2c1N)C(=O)CCC3 | 43.3% |
| C#C[C@]1(O)CCC2C3CCc4cc(O)ccc4C3CC[C@@]21C (stereo partly specified) | 12.1% |
| Cc1ccc2c(c1)C(=O)/C(=C/c1cccc(F)c1)S2 | 84.7% |
| O=C1CCCCN1CCCCC#Cc1cccc(C#Cc2cccnc2)c1 | 73.8% |
| Cc1cc2c(F)c(Oc3ncnn4cc(OC[C@@H](C)OC(=O)[C@H](C)N)c(C)c34)ccc2[nH]1 | 71.5% |
| C[C@@H]1CC[C@@H]2[C@@H]1[C@H](OC(=O)/C=C/c1ccccc1)[C@]1(C3CCCCC3)C[C@@H](NC(=O)CO)[C@@]2(C)O1 | 115% |
| CN(C)CCCN1c2ccccc2Sc2ccc(C(F)(F)F)cc21 | -76.9% (active) |
| Cc1ccc(/C=C/CC(=O)Nc2ccc(C(=O)Nc3ccc(F)cc3N)cc2)cn1 | 53.5% |
| CC[C@H](Nc1nc(N)nc(N)c1Cl)c1nc2cccc(NCc3ccc(C(=O)NO)cc3)c2c(=O)n1-c1ccccc1 | -34.3% (active) |
| CCOc1cc(/C=N\NC(=O)N/N=C/c2ccc(O)c(OCC)c2)ccc1O | 3.75% (active) |
| COc1ccc(/C=C2\CN(C(=O)C(Cl)Cl)C/C(=C\c3ccc(OC)cc3)C2=O)cc1 | -27.5% (active) |
| CCOC(=O)CC/C(C)=N\Nc1ccc([N+](=O)[O-])cc1 | 83.2% |
